HTT-AS promoter – HTT-AS promoter activation; HEK293 HTT-AS promoter firefly luciferase reporter, 24 h; response scale: percent change from vehicle, -100% = no light; Potency, µM (highest dose often 57.5 µM), actives largely listed as activators; 0.24% of 48,000 active; AID 1508624; also: nearly all actives have a fitted effect of over 55% in size
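Quantitative HTS used concentration series of up to 57.5 uM final on HEK293 luciferase reporter cells, 24 h at 37 degrees C. Readout was Dual-Glo firefly luminescence.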
GALK inh – inhibitors of human galactokinase (GALK); P51570; recombinant GALK, Kinase-Glo ATP luminescence, 1 h; Potency, µM (highest dose often 57.5 µM), actives largely listed as inhibitors; 44,000 tested, under 10 active
Target sequence (P51570 whole entry, looked up): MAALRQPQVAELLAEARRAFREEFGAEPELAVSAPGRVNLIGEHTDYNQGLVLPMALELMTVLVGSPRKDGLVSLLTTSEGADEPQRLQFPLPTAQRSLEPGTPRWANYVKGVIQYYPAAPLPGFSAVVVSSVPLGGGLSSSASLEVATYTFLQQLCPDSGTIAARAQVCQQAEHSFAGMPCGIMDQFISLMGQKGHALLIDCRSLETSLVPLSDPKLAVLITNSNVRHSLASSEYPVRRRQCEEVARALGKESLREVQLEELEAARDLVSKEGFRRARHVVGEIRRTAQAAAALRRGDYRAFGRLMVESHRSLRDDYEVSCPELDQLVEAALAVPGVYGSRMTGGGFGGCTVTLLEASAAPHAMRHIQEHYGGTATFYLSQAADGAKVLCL
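Luminescent ATP-depletion readout (Kinase-Glo Plus, 10 min) after 1 h RT reaction of 5 nM GALK, 35 uM ATP, 100 uM galactose, pH 8.0 HEPES buffer. Decreased kinase activity scored as inhibition.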
HTT prom inh – inhibitors of huntingtin promoter activity. 0.93% of 48,000 active. HEK293 HTT promoter firefly luciferase reporter, 24 h. Potency, µM (doses to about 57.5 µM), most hits filed as inhibitors; also: nearly all actives have a fitted effect of over 50% in size
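HEK293 cells carrying firefly luciferase reporters were seeded at 2,500 per well in Opti-MEM and cultured for 24 h. They were then treated with compounds at up to 57.5 uM final for 24 h at 37 degrees C before Dual-Glo luminescence readout.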
B2AR arrestin ag – ADRB2 beta-arrestin recruitment; HTLA Tango cells, beta-arrestin recruitment, luciferase luminescence, 18 h; Potency, µM (series often up to 46.1 µM), actives largely listed as activators; AID 1347077; 44,000 tested, under 10 active
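Ligand-induced beta-arrestin recruitment to recombinant beta2-AR is measured via a tTA-driven luciferase reporter in Tango cells after 18 hr compound exposure at 37 degrees C. Concentrations span up to 46 microM.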
PTAP-TSG101 blk – TSG101-PTAP interaction inhibition, HIV-1 budding; Potency, µM (top dose mostly 115 µM), usual class: inhibitors; 44,000 tested, under 10 active; Q99816; Fluorescence polarization, FITC-PTAP peptide/Tsg101, 20 min; AID 1347069
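Fluorescence polarization: Tsg101 binding domain (10 uM final) in 10 mM HEPES pH 7.5, 0.15 M NaCl, 0.01% Tween 20, 3 mM EDTA, 0.1 mM TCEP; compounds pinned; FITC-PTAP peptide 50 nM final; 20 min, r.t.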
NTMT1 inhibitor – inhibitors of human N-terminal methyltransferase NTMT1; Q9BV86; 2.5% of 59,000 active; NTMT1 MTase-Glo SAH luminescence, purified enzyme; Potency, µM (highest dose often 114 µM), actives largely listed as inhibitors; also: nearly all actives have a fitted effect of over 65% in size
Target sequence (Q9BV86 whole entry, looked up): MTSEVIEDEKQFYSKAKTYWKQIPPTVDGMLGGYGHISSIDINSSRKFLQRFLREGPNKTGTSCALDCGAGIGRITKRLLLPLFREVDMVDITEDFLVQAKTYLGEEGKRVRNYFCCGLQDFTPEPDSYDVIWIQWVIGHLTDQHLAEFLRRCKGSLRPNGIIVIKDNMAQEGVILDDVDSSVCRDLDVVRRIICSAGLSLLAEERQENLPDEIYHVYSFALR
Sfp PPTase inh – Sfp PPTase inhibition, chemistry optimization | shares compounds with NTMT1 inhibitor | purified Sfp PPTase enzyme activity, qHTS | Potency, µM (titrated, usually from 114 µM), hits mostly inhibitors | 78% of 230 active | AID 540350
Bsub HM489 growth – reduces growth of B. subtilis HM489 strain; shares compounds with NTMT1 inhibitor; B. subtilis HM489 (acpS-) growth, BacTiter-Glo, 5 h; Potency, µM (titrated, usually from 114 µM), hits mostly inhibitors; 50% of 220 active; AID 540353
Sfp gel opt – inhibitors of Bacillus subtilis Sfp PPTase, gel-based followup | shares compounds with NTMT1 inhibitor | purified Sfp PPTase, gel-based product detection | Potency, µM (titrated, usually from 250 µM), actives largely listed as inhibitors | 54% of 220 active | AID 540355
Sfp inh gel – Sfp phosphopantetheinyl transferase inhibition, gel detection | shares compounds with NTMT1 inhibitor | purified Sfp PPTase, gel-based product detection | Potency, µM (titrated, usually from 250 µM), actives largely listed as inhibitors | 90% of 45 active | AID 602362
Sfp SAR2 – inhibits B. subtilis Sfp PPTase in second SAR round; Potency, µM (top dose mostly 57.1 µM), hits mostly inhibitors; 87% of 230 active; purified Sfp enzyme, PPTase activity, qHTS; shares compounds with NTMT1 inhibitor
hGST ctr – inhibits hGST A1-1 in Sfp inhibitor counter-screen. hGST A1-1 enzyme activity counter-screen, qHTS. Potency, µM (doses to about 114 µM), hits mostly inhibitors. 55 tested, under 10 active. shares compounds with NTMT1 inhibitor. AID 602391
HSD17B4 inh – inhibits human HSD17B4, off-target for HPGD inhibitors; Potency, µM (series often up to 57.1 µM), most hits filed as inhibitors; 10% of 230 active; shares compounds with NTMT1 inhibitor; AID 743187; purified HSD17B4, estradiol/NAD+, NADH fluorescence
ALDH1A1 inh – ALDH1A1 (human) inhibition, HPGD counter-screen; 93% of 230 active; recombinant ALDH1A1, NADH fluorescence, propionaldehyde/NAD+; shares compounds with NTMT1 inhibitor; AID 743195; Potency, µM (titrated, usually from 57.1 µM), hits mostly inhibitors
NNMT counter – blocks human NNMT methyltransferase; 10% of 120 active; Potency, µM (series often up to 57.1 µM), most hits filed as inhibitors; AID 1645878; NNMT MTase-Glo luminescence, SAH detection; shares compounds with NTMT1 inhibitor
Numbers stand for hits; - = inactive; ? = inconclusive; . = no result shown; ! = a repeat was not active; [ ] = remark or other dose. This is one part of a sample in which hits are shown more often than they occur. Calls follow the shape of the dose curve; as a rule, active = well fitted curve in the direction sought with a large enough effect; inconclusive = small, poorly fitted or top-dose-only effect, or another doubt; inactive = no such curve, though single readings can be large; an effect the other way counts as inactive or inconclusive.

SMILES	HTT-AS promoter	GALK inh	HTT prom inh	B2AR arrestin ag	PTAP-TSG101 blk	NTMT1 inhibitor	Sfp PPTase inh	Bsub HM489 growth	Sfp gel opt	Sfp SAR2	HSD17B4 inh	ALDH1A1 inh	others
CC1CCCN(CCCNC(=O)c2cc(Sc3ccc(F)cc3)nc3ccccc23)C1 (stereo not given)	-	-	?	-	-	-	.	.	.	.	.	.
Cc1ccc(-c2cc(C(=O)Nc3ccccn3)c3ccccc3n2)cc1C	.	.	.	.	.	-	.	.	.	.	.	.
Cc1ccnc(CC(=S)N2CCN(c3cccc(C(F)(F)F)c3)CC2)c1	.	.	.	.	.	-	24µM	?	10µM	?	?	9.6µM
FC(F)(F)c1cccc(N2CCN(C(=S)Nc3cccnc3)CC2)c1	.	.	.	.	.	?	?	?	-	41µM	-	11µM
Cc1ccnc(NC(=S)NC2CN(c3cccc(C(F)(F)F)c3)C2)c1	.	.	.	.	.	-	?	37µM	-	?	-	-
CC(=O)Nc1ccc(CNc2ncnc3ccc(-c4c(C)noc4C)cc23)cc1	.	.	.	.	.	-	.	.	.	.	.	.
O=c1c2ccc(-c3cn[nH]c3)cc2nc2sc(Nc3ccc4c(c3)CCC4)nn12	.	.	.	.	.	-	.	.	.	.	.	.
CC[C@@H](C)Nc1cc(C(=O)NC2CC3CC[C@@H](C2)N3c2ccc(C(=O)C3CC3)cn2)c(C)cc1C(N)=O (stereo not given in full)	.	.	.	.	.	-	.	.	.	.	.	.	NNMT counter=-
Cc1ccnc(NC(=S)NC2CCN(c3cccc(C(F)(F)F)c3)CC2)c1	.	.	.	.	.	.	?	?	?	?	24µM	19µM
Cc1ccnc(NC(=S)Nc2cccc(C(F)(F)F)c2)c1	.	.	.	.	.	-	10µM	12µM	-	23µM	-	22µM	Sfp inh gel=?;hGST ctr=0.21µM
Cc1cccc(CNc2ncnc3ccc(-c4cccc(C)c4)cc23)c1	.	.	.	.	.	-	.	.	.	.	.	.
CCCNC(=O)Nc1ccc(Oc2ncnc3cc(OC)c(OC)cc23)cc1Cl	-	.	-	.	.	-	.	.	.	.	.	.
Cc1ccnc(NC(=S)N2CC3CN(c4cccc(C(F)(F)F)c4)CC3C2)c1 (stereo not given)	.	.	.	.	.	?	3.7µM	5.9µM	4.8µM	0.73µM	-	7.6µM	Sfp inh gel=1.7µM;hGST ctr=?
CC1(C)CC[C@]2(C(=O)O[C@@H]3O[C@H](CO)[C@@H](O)[C@H](O)[C@H]3O)CC[C@]3(C)C(=CCC4[C@@]5(C)CC[C@H](O[C@@H]6O[C@H](C(=O)O)[C@@H](O)[C@H](O[C@@H]7O[C@H](CO)[C@H](O)[C@H](O)[C@H]7O)[C@H]6O)C(C)(C)C5CC[C@]43C)C2C1 (stereo not given in full)	.	.	.	.	.	-[12.6 µM]	.	.	.	.	.	.
Cc1ccnc(NC(=S)N[C@@H]2CCN(c3cccc(C(F)(F)F)c3)C2)c1	.	.	.	.	.	-	?	?	-	?	-	24µM	Sfp inh gel=-;hGST ctr=?
Fc1cc(Cl)cc(-c2ccc(CNc3nc(-c4ccccc4C(F)(F)F)nc4ccccc34)cc2)c1	.	.	.	.	.	-	.	.	.	.	.	.
COc1ccc([C@H]2Cc3cccc(O)c3C(=O)O2)cc1OC	.	.	.	.	.	-	.	.	.	.	.	.
NC(=NCCCCCCN=C(N)/N=C(\N)Nc1ccc(Cl)cc1)/N=C(\N)Nc1ccc(Cl)cc1	-	.	?	.	.	25µM!	.	.	.	.	.	.	NNMT counter=?
CC(C)(C)C1CCc2nc(NC(=O)c3ccc([N+](=O)[O-])cc3)sc2C1 (stereo not given)	-	-	?	-	-	-	.	.	.	.	.	.

From PubChem BioAssay
